Test results from PubChem BioAssay (NCI).
This is part of a sample that, as a whole, favours compounds with a hit. Of some 83,000 tested, about 20% had one in any assay.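 Method: cells in 96-well plates; compound added at one concentration; 48 h incubation; percent growth measured; values under 10 scored active.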 The source made the active and inactive calls.

How the values were obtained:
Test in all cases: NCI-60 one-dose screen, 48 h (100 = growth as untreated, 0 = no growth, -100 = all killed)
Conditions in all cases: 10 µM unless noted
SR leukemia = test system: SR leukemia
RPMI-8226 leukemia = test system: RPMI-8226 leukemia
OVCAR-8 ovarian = test system: OVCAR-8 ovarian
OVCAR-5 ovarian = test system: OVCAR-5 ovarian
SK-OV-3 ovarian = test system: SK-OV-3 ovarian
IGROV1 ovarian = test system: IGROV1 ovarian
OVCAR-3 ovarian = test system: OVCAR-3 ovarian
HS 578T breast = test system: HS 578T breast
NCI/ADR-RES ovarian = test system: NCI/ADR-RES ovarian
T-47D breast = test system: T-47D breast
MDA-MB-435 melanoma = test system: MDA-MB-435 melanoma
SW-620 colon = test system: SW-620 colon
MCF7 breast = test system: MCF7 breast
HCT-116 colon = test system: HCT-116 colon
HCC-2998 colon = test system: HCC-2998 colon
KM12 colon = test system: KM12 colon
BT-549 breast = test system: BT-549 breast

Measured: growth

CSc1nc(N)c(N=Nc2ccc(S(=O)(=O)Nc3nnc(C)s3)cc2)c(=O)[nH]1
inactive: SR leukemia 110% | RPMI-8226 leukemia 132% | OVCAR-8 ovarian 103% | OVCAR-5 ovarian 113% | SK-OV-3 ovarian 96.9% | IGROV1 ovarian 126% | OVCAR-3 ovarian 106% | HS 578T breast 89.4% | NCI/ADR-RES ovarian 113% | T-47D breast 112% | MDA-MB-435 melanoma 128% | SW-620 colon 93.4% | MCF7 breast 100% | HCT-116 colon 109% | HCC-2998 colon 117% | KM12 colon 98.6%

CCOc1cc(/C=N\NC(=O)N/N=C/c2ccc(O)c(OCC)c2)ccc1O
active: OVCAR-3 ovarian -34.7% | HS 578T breast -2.98% | MDA-MB-435 melanoma -14.6%
inactive: SR leukemia 12.2% | RPMI-8226 leukemia 32.8% | OVCAR-8 ovarian 52% | OVCAR-5 ovarian 66.8% | SK-OV-3 ovarian 16.2% | IGROV1 ovarian 59.4% | NCI/ADR-RES ovarian 51.6% | T-47D breast 29.5% | SW-620 colon 20.9% | MCF7 breast 17.4% | HCT-116 colon 24.8% | HCC-2998 colon 41% | KM12 colon 21.2%

C[C@H]1[C@H](C)CC[C@]2(C(=O)O)CC[C@]3(C)C(=CC[C@@H]4[C@@]5(C)C/C(=C/c6ccco6)C(=O)C(C)(C)[C@@H]5CC[C@]43C)[C@H]12
inactive: SR leukemia 31.2% [100 µM]
active: RPMI-8226 leukemia -19.3% [100 µM] | OVCAR-8 ovarian -19% [100 µM] | OVCAR-5 ovarian -48.8% [100 µM] | SK-OV-3 ovarian -17.3% [100 µM] | IGROV1 ovarian -59.6% [100 µM] | OVCAR-3 ovarian -74.5% [100 µM] | NCI/ADR-RES ovarian -58.9% [100 µM] | T-47D breast -14.3% [100 µM] | BT-549 breast -62.5% [100 µM] | MDA-MB-435 melanoma -85.1% [100 µM] | SW-620 colon -44.9% [100 µM] | MCF7 breast -74.7% [100 µM] | HCT-116 colon -73% [100 µM] | HCC-2998 colon -81.4% [100 µM] | KM12 colon -73.5% [100 µM]

O=S(=O)(NCc1ccccc1)c1ncnc2nc[nH]c12
inactive: SR leukemia 105% | RPMI-8226 leukemia 99.2% | OVCAR-8 ovarian 87.2% | OVCAR-5 ovarian 106% | SK-OV-3 ovarian 108% | IGROV1 ovarian 119% | OVCAR-3 ovarian 111% | NCI/ADR-RES ovarian 97.4% | T-47D breast 107% | BT-549 breast 93.7% | MDA-MB-435 melanoma 110% | SW-620 colon 103% | MCF7 breast 98.1% | HCT-116 colon 108% | HCC-2998 colon 101% | KM12 colon 101%
